“And” between values parts separate entries of the source, which are not always exact repeats. Equal values may be shown once. Inconclusive results are not listed. Where a call stands in place of a potency, no number is given. The source made the active and inactive calls. Calls come from the whole dose curve. Square brackets hold non-standard residues; d marks the D form. Peptide text beside a SMILES is read from it. * marks the point of attachment. Benzoyl(4-tBu) = CC(C)(C)c1ccc(C(=O)*)cc1; Lys(Et2) = CCN(CC)CCCC[C@H](N)C(=O)O
Experiments:
[1] = Cytotoxicity counterscreen for inhibitors of SARS-CoV-2 cell entry (AID 1645845); details: outcome: dose series up to 57.1 µM unless noted; note: nearly all actives have a fitted effect of over 50% in size
In short: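 48 h compound treatment (after 1 h preincubation), HEK293-ACE2 cells, 37 C/5% CO2; ATP luminescence endpoint; normalized to cell wells and media blanks.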

[2] = Primary qHTS to identify inhibitors of SARS-CoV-2 cell entry (AID 1645846); details: SARS-CoV-2 pseudovirus cell entry assay, luminescence; activity change, negative = inhibition: at 57.1 µM (top of the series) unless noted; note: nearly all actives have a fitted effect of over 45% in size
In short: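 Data are normalized to wells receiving SARS-CoV-2-S pseudoparticles and those given bald particles. Entry signal was luciferase luminescence in stable hACE2 Expi293F cells, 48 hr post-infection, after 1 hr compound pretreatment.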
Potency is the fitted concentration of half-maximal effect.

SMILES	Potency [1]	activity change, negative = inhibition [2]	Potency [2]	activity change, negative = cytotoxicity [1]
NC(=O)c1cc(F)cc2c1C(=O)N(C1CCN(C3CCC(F)(F)CC3)CC1)C2	inactive	-24%		
Cc1c(-c2cnccn2)ssc1=S	inactive	3.56%		
C[C@]12CCCN1CC1=NNC(=O)c3cc(F)cc4[nH]c2c1c34	inactive	-15.3%		
CC(C)(O)[C@H]1CC[C@@](C)([C@H]2[C@@H](O)C[C@@]3(C)[C@@H]4C[C@H](O[C@@H]5O[C@H](CO)[C@@H](O)[C@H](O)[C@H]5O)[C@H]5C(C)(C)[C@@H](O[C@@H]6OC[C@@H](O)[C@H](O)[C@H]6O)CC[C@@]56C[C@@]46CC[C@]23C)O1	inactive		inactive	
O=C(O)c1cnn(-c2nc3cc(OC(F)(F)F)c(Cl)cc3[nH]2)c1	inactive		inactive	
O=c1ncccn1[C@@H]1O[C@H](CO)[C@@H](O)[C@H]1O	inactive		inactive	
Cn1cc(-c2ccc(F)c(C(F)(F)F)c2)nc1C1CCN(c2ncnc3[nH]ncc23)CC1	inactive		inactive	
CCO[C@@H]1OC(=O)C[C@@H]1NC(=O)[C@@H]1CCCN2C(=O)CC[C@H](NC(=O)c3nccc4ccccc34)C(=O)N12	inactive	-4.46%		
Nc1nc2cc(-c3ccc4ncc(C(=O)N5CCOCC5)n4c3)ccc2o1	inactive		inactive	
CC1=C(c2ccc(O)cc2)[C@H](c2ccc(OCCN3CCCCC3)cc2)Oc2cc(O)ccc21	inactive	-47.4%		
Cc1c(NC(=O)c2cc3c(s2)CCCC3)cccc1-c1cn(C)c(=O)c(Nc2ccc(C3C(=O)N(C)CCN3C)cc2)n1 (stereo not given)	inactive		inactive	
Nc1ccn([C@@H]2C(F)=C(CO)[C@@H](O)[C@H]2O)c(=O)n1	inactive	-76.2%		
CCc1cc(/C(C)=N/OCc2ccc(C3CCCCC3)c(C(F)(F)F)c2)ccc1CN1CC(C(=O)O)C1	inactive		inactive	
O=C1Cc2cc(C(=O)NC3C[C@H]4CC[C@@H](C3)N4S(=O)(=O)CC3CCN(CCCC(F)(F)F)CC3)c(Cl)cc2N1 (stereo not given in full)	inactive	-20.5%		
O=C(O)CNC(=O)c1ncc(-c2cccc(Cl)c2)cc1O	inactive		inactive	
CN[C@@H](C)C(=O)N[C@@H]1C(=O)N(Cc2c(C)ccc3ccccc23)c2ccc(C#N)cc2N(C(C)=O)[C@H]1C	inactive		inactive	
C=C1/C(=C/C=C2\CCCC3(C)[C@@H]([C@H](C)/C=C/C=C/C(O)(CC)CC)CC[C@@H]23)C[C@@H](O)C[C@@H]1O (stereo not given in full)	inactive		inactive	
Cn1cc(-c2ccc3c(c2)CCN3C(=O)Cc2cccc(C(F)(F)F)c2)c2c(N)ncnc21	inactive	3.56%		
Cc1nc(NC(=O)N2CCCC2C(N)=O)sc1-c1ccnc(C(C)(C)C(F)(F)F)c1 (stereo not given)	inactive	-29.8%		
[2H]c1nc(C)nc([2H])c1-c1cc(NC[C@@H](C)c2cccc3c(C(=O)NC)ccnc23)ncn1	inactive	0.426%		
COc1cc2c3c(n(CCCNCCO)c(=O)c2cc1OC)-c1cc2c(cc1C3=O)OCO2	7.94 µM (active)	-96.5%		
O=C(O)CCNc1cc(N2CCc3ccccc3CC2)nc(-c2cccnc2)n1	inactive		inactive	
Cc1ccc(NC(=O)c2ccc(CN3CC[C@H](N(C)C)C3)c(C(F)(F)F)c2)cc1Nc1nccc(-c2cncnc2)n1	inactive	-12% [at 27.1 µM]		
N[C@@H](CCC(=O)O)C(=O)N[C@@H](Cc1c[nH]c2ccccc12)C(=O)O (H-Glu-Trp-OH)	inactive		inactive	

SMILES	Potency [1]	activity change, negative = inhibition [2]	Potency [2]	activity change, negative = cytotoxicity [1]
CC(C)(O)CC[C@@H](O)[C@](C)(O)[C@H]1CC[C@@]2(O)C3=CC(=O)[C@@H]4C[C@@H](O)[C@@H](O)C[C@]4(C)[C@H]3CC[C@]12C	inactive	-22.8%		
Cc1noc(-c2ccc(-c3ccc(C4(C(=O)O)CC4)cc3)cc2)c1NC(=O)O[C@H](C)c1ccccc1	inactive		35.5 µM (active)	
CC(Nc1ncnc2nc[nH]c12)c1cc2cccc(Cl)c2c(=O)n1-c1ccccc1 (stereo not given)	inactive	-36.2%		
CN(C(=O)CNC(=O)/C=C/c1cccc(Cl)c1)C1CCS(=O)(=O)CC1	inactive	-2.44%		
Cc1cc(-c2cnn3c(NCC4CC(C)(O)C4)cc(Oc4cccnc4)nc23)ccc1C(=O)NC1CC1 (stereo not given)		-11.3% [at 5.25 µM]		4.49% [at 5.25 µM] (inactive)
OC[C@H]1O[C@@H](S[C@@H]2O[C@H](CO)[C@H](O)[C@H](n3cc(-c4cccc(F)c4)nn3)[C@H]2O)[C@H](O)[C@@H](n2cc(-c3cccc(F)c3)nn2)[C@H]1O	inactive	2.64%		
O=C(/C=C\n1cnc(-c2cc(C(F)(F)F)cc(C(F)(F)F)c2)n1)NNc1ccccn1	2.51 µM (active)		3.16 µM (active)	
COC(=O)/C=C/C(=O)OC	inactive	-4.67%		
Cc1ccc(NC(=O)Nc2nnc(Sc3ncnc4cc(OCCCN5CCOCC5)ccc34)s2)cc1	inactive		inactive	
CC1Oc2cc(cnc2N)-c2c(nn(C)c2C#N)CN(C)C(=O)c2ccc(F)cc21 (stereo not given)	inactive	-19.3%		
Clc1cc2c(NC3CCCC3)nnc(-c3ccncc3)c2cc1Cl	inactive		inactive	
Cc1ccc(NC(=O)c2ccc(CN3CCNCC3)cc2)cc1Nc1nccc(-c2cccnc2)n1	25.1 µM (active)	-27.5%		
COc1ccc(Cl)cc1-c1cc(=O)[nH]c(=S)n1CC(N)=O	inactive	4.69%		
O=S(=O)(NCCNC/C=C/c1ccc(Br)cc1)c1cccc2cnccc12	inactive	-22.5%		
CCCCNc1ncc2c(-c3ccc(F)cc3)nn(CC3CCC(N)CC3)c2n1 (stereo not given)	inactive		10 µM (active)	
CCc1c(-c2ccccc2C)nc2c(C#N)c[nH]n2c1=O	inactive	-14.3%		
Clc1cccc(-c2ccc(-c3nnc(CCCc4ccc5cccnc5n4)o3)cc2)c1	inactive		inactive	
Cc1[nH]nc2ncc(C(=O)N3CCC[C@H]3c3ccc(Cl)cc3)cc12	inactive	-17.3%		
Nc1nc(OCc2cc(Br)cs2)c2[nH]cnc2n1	inactive		inactive	
O=C(/C=C/c1ccc(Cl)cc1)N1CCC2(CC1)CN(Cc1ccc(Cl)c(Cl)c1)C(=O)O2	inactive	0.824%		
C[C@H]1CN(C2COC2)CCN1c1ccc(Nc2cc(-c3ccnc(N4CCn5c(cc6c5CC(C)(C)C6)C4=O)c3CO)cn(C)c2=O)nc1	inactive	-10.4%		
CC[C@H](Nc1ncnc2nc[nH]c12)c1oc2ccccc2c(=O)c1-c1cccc(F)c1	inactive		inactive	
COc1ccnc2[nH]cc(C(=O)C(=O)N3CCN(C(=O)c4ccccc4)C[C@H]3C)c12	inactive	-5.46%		
CCN(CC)CCCC[C@H](NC(=O)[C@H](CC(C)C)NC(=O)[C@H](C)NC(=O)[C@H](Cc1ccccc1)NC(=O)c1ccc(C(C)(C)C)cc1)C(=O)N[C@@H](CO)C(=O)OC ({Benzoyl(4-tBu)}-FAL[Lys(Et2)]S-OMe)	inactive		inactive	

SMILES	Potency [1]	activity change, negative = inhibition [2]	Potency [2]	activity change, negative = cytotoxicity [1]
N#Cc1ccc(C2CCCc3cncn32)cc1 (stereo not given)	inactive	-13.4% [at 27.1 µM]		
Cc1cnc(Nc2ccc(F)cc2Cl)nc1-c1c[nH]c(C(=O)NC(CO)c2cccc(Cl)c2)c1 (stereo not given)	inactive		8.91 µM (active)	
CCN1CCN(Cc2ccc(NC(=O)c3ccc(C)c(NC(=O)c4cncc(-c5cccs5)c4)c3)cc2C(F)(F)F)CC1	31.6 µM (active)		3.16 µM (active)	
CC(C)(CNC(=O)c1cccc(-c2noc(C(F)(F)F)n2)c1)c1coc(-c2ccccc2)n1	inactive	-6.95%		
CC(=O)Nc1ccc(C(=O)NC(C)(C)C)cc1	inactive		inactive	
O=C(Cc1ccccc1)Nc1nnc(CCSCCc2nnc(NC(=O)Cc3ccccc3)s2)s1	inactive		inactive	
O=C(O)CCCCN(CCc1ccccc1OCc1ccc(CCc2ccccc2)cc1)Cc1ccc(C(=O)O)cc1	inactive		inactive	
COc1cccc(-c2c(C)n(Cc3c(F)cccc3C(F)(F)F)c(=O)n(C[C@H](NCCCC(=O)O)c3ccccc3)c2=O)c1F	inactive	-17.5% and -28.9%		
CC(=O)N1CCC[C@H]1C(=O)N[C@@H](Cc1cnc[nH]1)C(=O)N[C@@H](CO)C(=O)N[C@@H](CS)C(=O)N[C@@H](CC(N)=O)C(N)=O (Ac-PHSCN-NH2)	inactive	-1.41%		
CC(C)Oc1ccc(-c2nn([C@@H](C)c3oc4ccc(F)cc4c(=O)c3-c3cccc(F)c3)c3ncnc(N)c23)cc1F	inactive	-16.7%		
CONC(=O)Nc1ccc(-c2sc3c(c2CN(C)C)c(=O)n(-c2ccc(OC)nn2)c(=O)n3Cc2c(F)cccc2F)cc1	inactive	-24.2%		
Cc1c(F)cc(C(=O)NC2CC2)cc1-c1c(F)cn2c(C(C)(C)C)nnc2c1F	inactive	3.6%		
CNC(=O)c1c(C)oc2cc(Oc3ncnc4cc(OC)c(OC)cc34)ccc12	inactive		inactive	
N=C(N)c1ccc2nc(-c3cc(CC(=O)N[C@@H](CC(=O)O)C(=O)O)cc(-c4cc(S(N)(=O)=O)ccc4O)c3O)[nH]c2c1	inactive		inactive	
CC1=NN(c2ccc(C(=O)O)cc2)C(=O)/C1=C/c1ccc(-c2cc(C)c(C)cc2[N+](=O)[O-])o1	inactive		inactive	
Nc1cccc2c1CN([C@H]1CCC(=O)NC1=O)C2=O	inactive	-16.6%		
CC1(C)SCCN(S(=O)(=O)c2ccc(OCC#CCO)cc2)[C@H]1C(=O)NO	inactive	-8.73%		
C[C@H](CCC(=O)O)[C@H]1CC[C@H]2[C@@H]3[C@@H](O)C[C@@H]4C[C@H](O)CC[C@]4(C)[C@H]3CC[C@]12C	inactive	-16.5%		
O=C(c1c(F)ccc(NS(=O)(=O)N2CC[C@@H](F)C2)c1F)c1c[nH]c2ncc(-c3cnc(C4CC4)nc3)cc12	inactive	-17.3%		
OC1CCC([C@H](O)C[C@H]2c3c(F)cccc3-c3cncn32)CC1 (stereo not given in full)	inactive		inactive	
O=C(Nc1ccc2c(c1)CCN(Cc1ncn[nH]1)C2)c1ccccc1-c1ccc(C(F)(F)F)cc1	inactive	-32.8%		
O=C(O)C1=CO[C@@H](O[C@@H]2O[C@H](CO)[C@@H](O)[C@H](O)[C@H]2O)[C@@H]2C(CO)=CC[C@H]12	inactive		inactive	
